Measured values: PubChem BioAssay (EPA / NIEHS)
Results filed as inconclusive are left out. Active and inactive are the calls of the source. How the source made its calls, unless noted: active means hit-call score of the fitted dose curve at least 0.9, where 1 is the maximum; inconclusive means response in the unintended direction; inactive means score below 0.9.

Experiments:
[1] = ATG_TCF_b_cat_CIS: Attagene CIS-FACTORIAL HepG2 Assay for human T-Cell-Factor with beta-catenin (TCF/b-cat) (AID 2282965; active means hit-call score of the fitted dose curve at least 0.9, where 1 is the maximum; inactive means score below 0.9); details: HepG2 TCF/beta-catenin cis-reporter transcription, actives raise or lower the signal
How it was run: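 In this cis-format system, transfected HepG2 cells report endogenous transcription factor activity. Readout after 24 h exposure is reporter transcript abundance from RT-PCR and capillary electrophoresis, analysed for gain or loss of signal versus DMSO.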

[2] = ATG_TAL_CIS: Attagene CIS-FACTORIAL HepG2 Assay for human TAL Basal Promoter (AID 2282966; active means hit-call score of the fitted dose curve at least 0.9, where 1 is the maximum; inactive means score below 0.9;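 further: background control endpoint measuring basal TAL promoter reporter mRNA not a specific factor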); details: HepG2 Attagene cis-factorial TAL promoter reporter; actives raise or lower the signal
How it was run: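 HepG2 cells were transiently transfected with promoter-driven multiplexed reporter units and dosed for 24 h. Reporter mRNA was measured by RT-PCR with capillary electrophoresis fluorescence; bidirectional fits used DMSO as baseline, serving as a background control.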

[3] = ATG_VDRE_CIS: Attagene CIS-FACTORIAL HepG2 Assay for human Vitamin D Receptor Element (VDRE) (AID 2282968; active means hit-call score of the fitted dose curve at least 0.9, where 1 is the maximum; inactive means score below 0.9); details: HepG2 VDRE cis-reporter transcription, actives raise or lower the signal
How it was run: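 RT-PCR/CE readout of reporter mRNA; HepG2, transient transfection, 24 h dosing; DMSO baseline; bidirectional analysis.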

[4] = target: Estrogen receptor (Homo sapiens) (UniProt P03372); assay: ATG_ERa_TRANS: Attagene TRANS-FACTORIAL HepG2 Assay for human Estrogen Receptor alpha (ERa) (AID 2282970); details: HepG2 Attagene TRANS ERa GAL4 reporter, mRNA
How it was run: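 HepG2 cells transiently transfected with multiplexed GAL4-UAS reporter units; ERa activity read via exogenous chimeric NR-Gal4 protein. After 24 hour compound exposure, reporter mRNA measured by RT-PCR with 6-FAM labelling and capillary electrophoresis; gain-of-signal fitted relative to DMSO.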

[5] = target: X-box-binding protein 1 (Homo sapiens) (UniProt P17861); assay: ATG_Xbp1_CIS: Attagene CIS-FACTORIAL HepG2 Assay for human X-box Binding Protein 1 (XBP1) (AID 2282972; active means hit-call score of the fitted dose curve at least 0.9, where 1 is the maximum; inactive means score below 0.9); details: HepG2 XBP1 cis-element reporter, Attagene multiplex; actives raise or lower the signal
How it was run: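 Fluorescence-labelled cDNA fragments from reporter transcripts, separated by capillary electrophoresis, give the signal. Source: HepG2 cells transfected with promoter-driven reporter units, harvested 24 h post-dose. DMSO served as reference for bidirectional curve fitting.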

[6] = ATG_M_19_TRANS: Attagene TRANS-FACTORIAL HepG2 Assay for M19 Transcription Factor (Internal Marker) (AID 2282974); details: HepG2 Attagene TRANS-FACTORIAL M19 internal marker reporter
How it was run: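 Measured here: internal-marker reporter transcript from HepG2 cells transfected with MRTUs, harvested at 24 h. cDNA PCR products were 6-FAM labelled by primer extension, cut with HpaI for 2 h at 37 C, and resolved by CE.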

[7] = target: Estrogen-related receptor gamma (Homo sapiens) (UniProt P62508); assay: ATG_ERRg_TRANS: Attagene TRANS-FACTORIAL HepG2 Assay for human Estrogen-Related Receptor gamma (ERRg) (AID 2282977); details: HepG2 Attagene TRANS reporter, ERRg transactivation;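 further: hits increase reporter signal over DMSO so potencies reflect activators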
How it was run: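 Transfect HepG2 with multiple GAL4-UAS reporter transcription units; dose chemicals 24 h; isolate RNA, reverse-transcribe with oligo(dT), PCR-amplify, label with 6-FAM, digest with HpaI; size fragments by capillary electrophoresis. DMSO serves as negative control.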

[8] = target: Bile acid receptor (Homo sapiens) (UniProt Q96RI1); assay: ATG_FXR_TRANS: Attagene TRANS-FACTORIAL HepG2 Assay for Farnesoid X Receptor (FXR) (AID 2282979); details: HepG2 Attagene TRANS FXR-GAL4 reporter transcription;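 further: hits raise reporter mRNA above DMSO so AC50 marks FXR activation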
How it was run: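 HepG2 cells transiently transfected with reporter constructs in which a chimeric FXR-GAL4 protein drives a GAL4-UAS reporter; 24 h compound exposure. Reporter mRNA measured by RT-PCR, FAM labelling, HpaI digestion and capillary electrophoresis; gain-of-signal versus DMSO.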

[9] = target: Oxysterols receptor LXR-beta (Homo sapiens) (UniProt P55055); assay: ATG_LXRb_TRANS: Attagene TRANS-FACTORIAL HepG2 Assay for human Liver X Receptor beta (LXRb) (AID 2282981); details: HepG2 Attagene TRANS GAL4-LXRb reporter, mRNA
How it was run: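 In this TRANS format, exogenous chimeric NR-Gal4 protein activity, not endogenous factors, drives reporter expression in transfected human HepG2 cells. Exposure lasted 24 h; reporter mRNA was read by fluorescent capillary electrophoresis.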

[10] = target: Hepatocyte nuclear factor 4-alpha (Homo sapiens) (UniProt P41235); assay: ATG_HNF4a_TRANS: Attagene TRANS-FACTORIAL HepG2 Assay for human Hepatocyte Nuclear Factor 4 alpha (HNF4a) (AID 2282982); details: HepG2 HNF4a transactivation reporter, mRNA readout
How it was run: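 Cells used were human HepG2, transiently carrying GAL4-UAS reporter units read out against exogenous NR-GAL4 chimeras. Reporter transcript levels after 24 h dosing were quantified by fluorescent RT-PCR and capillary electrophoresis.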

[11] = target: Transcriptional activator Myb (Homo sapiens) (UniProt P10242); assay: ATG_Myb_CIS: Attagene CIS-FACTORIAL HepG2 Assay for human Myeloblastosis (Myb) Proto-Oncogene Transcription Factor (AID 2282986; active means hit-call score of the fitted dose curve at least 0.9, where 1 is the maximum; inactive means score below 0.9); details: HepG2 Attagene CIS-FACTORIAL Myb reporter transcription; actives raise or lower the signal
How it was run: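 Fluorescence signals from capillary electrophoresis of RT-PCR-amplified reporter cDNA give the read-out. Cells: HepG2 transfected with multiple cis-regulated reporter units. Exposure lasts 24 hours; DMSO defines baseline for gain or loss of signal.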

[12] = ATG_GAL4_TRANS: Attagene TRANS-FACTORIAL HepG2 Assay for GAL4 (Internal Marker) (AID 2282976); details: HepG2 Attagene TRANS GAL4 internal marker reporter
How it was run: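 HepG2 cells transiently transfected with multiplexed GAL4-UAS reporter constructs were dosed for 24 h. Reporter mRNA was measured by RT-PCR, 6-FAM primer extension, HpaI digestion and capillary electrophoresis, and gain of signal was fitted relative to DMSO.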

[13] = target: Oxysterols receptor LXR-alpha (Homo sapiens) (UniProt Q13133); assay: ATG_LXRa_TRANS: Attagene TRANS-FACTORIAL HepG2 Assay for human Liver X Receptor alpha (LXRa) (AID 2282980); details: HepG2 Attagene TRANS reporter, LXRa transactivation
How it was run: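 HepG2 cells were transiently transfected with multiplexed reporter units driven by chimeric LXRa–GAL4 fusion proteins, then dosed for 24 h. Reporter mRNA was quantified by RT-PCR, fluorescent labelling and capillary electrophoresis; gain of signal fitted against DMSO baseline.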

[14] = target: Nuclear receptor subfamily 1 group I member 3 (Homo sapiens) (UniProt Q14994); assay: ATG_CAR_TRANS: Attagene TRANS-FACTORIAL HepG2 Assay for human Constitutive Androstane Receptor (CAR) (AID 2282969); details: HepG2 Attagene TRANS-FACTORIAL CAR reporter;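 further: activators raise reporter mRNA above DMSO so AC50 marks induction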
How it was run: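 HepG2 cells transiently transfected with multiplexed GAL4-UAS reporter units expressing chimeric NR-Gal4 proteins; compound exposure 24 h. Reporter mRNA measured by RT-PCR, 6-FAM labelling, HpaI digestion and capillary electrophoresis; gain-of-signal fitted against DMSO baseline.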

[15] = ATG_M_32_TRANS: Attagene TRANS-FACTORIAL HepG2 Assay for M32 Transcription Factor (Internal Marker) (AID 2282984); details: HepG2 Attagene TRANS M32 internal marker reporter
How it was run: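 Human hepatoma HepG2, transient MRTU transfection, 24 h treatment. RNA → RT-PCR → fluorescent primer extension → HpaI digest (2 h, 37 C) → CE. Positive-direction fit vs DMSO.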

[16] = target: Nuclear receptor subfamily 4 group A member 2 (Homo sapiens) (UniProt P43354); assay: ATG_NURR1_TRANS: Attagene TRANS-FACTORIAL HepG2 Assay for human Nuclear Receptor Related Protein 1 (NURR1) (AID 2282985); details: HepG2 Attagene TRANS reporter, mRNA readout
How it was run: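 After 24 h chemical dosing, total RNA from transiently transfected HepG2 cells was reverse-transcribed and reporter cDNA PCR-amplified, FAM-labelled and analysed by capillary electrophoresis. Activity fitted in positive direction, DMSO as negative control.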

[17] = ATG_TGFb_CIS: Attagene CIS-FACTORIAL HepG2 Assay for human Transforming Growth Factor (TGF) (AID 2282967; active means hit-call score of the fitted dose curve at least 0.9, where 1 is the maximum; inactive means score below 0.9); details: HepG2 Attagene CIS TGFb reporter, mRNA transcription; actives raise or lower the signal
How it was run: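 Transient MRTU transfection of HepG2 (FuGene 6). Dose 24 h. TriZol RNA, oligo(dT) RT, PCR, 6-FAM primer extension, HpaI cut, CE. Bidirectional fit, DMSO = baseline.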

[18] = target: Glucocorticoid receptor (Homo sapiens) (UniProt P04150); assay: ATG_GR_TRANS: Attagene TRANS-FACTORIAL HepG2 Assay for human Glucocorticoid Receptor (GR) (AID 2282978); details: HepG2 Attagene TRANS GR reporter, mRNA transcription;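 further: activators score as hits since higher reporter transcript over DMSO is fitted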
How it was run: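 Measurement of GAL4-UAS-driven reporter mRNA in human HepG2 liver cells 24 h post-dosing, using RT-PCR with fluorescent labelling and capillary electrophoresis; the transfected constructs report exogenous NR-GAL4 chimera activity, fitted upward against DMSO.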

[19] = target: Steroid hormone receptor ERR1 (Homo sapiens) (UniProt P11474); assay: ATG_ERRa_TRANS: Attagene TRANS-FACTORIAL HepG2 Assay for human Estrogen-Related Receptor alpha (ERRa) (AID 2282971); details: HepG2 Attagene TRANS reporter, ERRa transactivation
How it was run: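 HepG2 cells transiently transfected with multiplexed GAL4-UAS reporter units reading chimeric ERRa-Gal4 activity; 24 h compound exposure. Reporter mRNA measured by RT-PCR, 6-FAM labelling, HpaI digest and capillary electrophoresis; gain of signal fitted versus DMSO baseline.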

[20] = ATG_M_06_TRANS: Attagene TRANS-FACTORIAL HepG2 Assay for M06 Transcription Factor (Internal Marker) (AID 2282983); details: HepG2 Attagene TRANS M06 internal marker reporter
How it was run: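 HepG2 cells transiently transfected with multiplexed GAL4-UAS reporter transcription units; after 24 h compound exposure, reporter mRNA measured by RT-PCR, FAM-labelled primer extension, HpaI digestion and capillary electrophoresis. Gain-of-signal fitted versus DMSO baseline; background control readout.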

Measured: AC50

Chain of Estrogen receptor (Homo sapiens) (P03372 whole entry, looked up, the tested form may be a part): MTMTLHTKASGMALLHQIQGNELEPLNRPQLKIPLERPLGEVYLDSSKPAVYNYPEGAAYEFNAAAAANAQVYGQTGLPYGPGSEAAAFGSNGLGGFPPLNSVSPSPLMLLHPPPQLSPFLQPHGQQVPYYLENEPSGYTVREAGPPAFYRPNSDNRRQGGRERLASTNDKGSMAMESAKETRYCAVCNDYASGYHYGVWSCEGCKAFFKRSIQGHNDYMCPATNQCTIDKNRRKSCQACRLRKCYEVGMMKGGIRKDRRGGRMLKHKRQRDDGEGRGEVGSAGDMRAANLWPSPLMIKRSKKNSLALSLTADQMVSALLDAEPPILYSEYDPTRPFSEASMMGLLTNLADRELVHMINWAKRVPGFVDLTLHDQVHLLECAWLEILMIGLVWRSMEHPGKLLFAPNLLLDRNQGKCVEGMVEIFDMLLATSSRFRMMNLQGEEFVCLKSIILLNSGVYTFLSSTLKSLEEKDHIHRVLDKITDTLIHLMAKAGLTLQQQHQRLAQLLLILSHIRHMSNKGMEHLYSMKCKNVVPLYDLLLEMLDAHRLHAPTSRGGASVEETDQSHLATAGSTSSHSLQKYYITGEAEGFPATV
Chain of X-box-binding protein 1 (Homo sapiens) (P17861 whole entry, looked up, the tested form may be a part): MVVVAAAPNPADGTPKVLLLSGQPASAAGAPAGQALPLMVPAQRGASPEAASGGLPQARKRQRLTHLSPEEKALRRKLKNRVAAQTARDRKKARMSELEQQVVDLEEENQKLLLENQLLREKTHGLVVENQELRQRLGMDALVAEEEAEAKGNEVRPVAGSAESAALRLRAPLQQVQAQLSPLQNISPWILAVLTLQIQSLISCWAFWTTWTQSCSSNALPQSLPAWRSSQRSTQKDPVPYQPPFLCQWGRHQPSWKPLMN
Chain of Transcriptional activator Myb (Homo sapiens) (P10242 whole entry, looked up): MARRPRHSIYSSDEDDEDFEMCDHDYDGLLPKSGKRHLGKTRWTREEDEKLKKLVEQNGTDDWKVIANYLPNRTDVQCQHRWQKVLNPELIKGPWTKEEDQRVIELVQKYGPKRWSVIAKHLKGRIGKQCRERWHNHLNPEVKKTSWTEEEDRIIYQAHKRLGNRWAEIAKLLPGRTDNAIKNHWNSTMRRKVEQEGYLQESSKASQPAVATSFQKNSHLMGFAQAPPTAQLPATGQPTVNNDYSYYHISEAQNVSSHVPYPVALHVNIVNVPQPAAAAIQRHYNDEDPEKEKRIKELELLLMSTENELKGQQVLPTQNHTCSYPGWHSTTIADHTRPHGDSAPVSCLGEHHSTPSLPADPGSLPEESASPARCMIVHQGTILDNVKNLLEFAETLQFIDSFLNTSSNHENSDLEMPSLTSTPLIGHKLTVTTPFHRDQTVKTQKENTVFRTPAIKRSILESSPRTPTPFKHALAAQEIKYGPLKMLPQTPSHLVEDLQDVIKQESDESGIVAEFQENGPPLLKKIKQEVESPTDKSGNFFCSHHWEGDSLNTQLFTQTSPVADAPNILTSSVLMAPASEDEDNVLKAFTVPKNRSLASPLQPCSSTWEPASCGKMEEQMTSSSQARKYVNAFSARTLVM
Chain of Glucocorticoid receptor (Homo sapiens) (P04150 whole entry, looked up, the tested form may be a part): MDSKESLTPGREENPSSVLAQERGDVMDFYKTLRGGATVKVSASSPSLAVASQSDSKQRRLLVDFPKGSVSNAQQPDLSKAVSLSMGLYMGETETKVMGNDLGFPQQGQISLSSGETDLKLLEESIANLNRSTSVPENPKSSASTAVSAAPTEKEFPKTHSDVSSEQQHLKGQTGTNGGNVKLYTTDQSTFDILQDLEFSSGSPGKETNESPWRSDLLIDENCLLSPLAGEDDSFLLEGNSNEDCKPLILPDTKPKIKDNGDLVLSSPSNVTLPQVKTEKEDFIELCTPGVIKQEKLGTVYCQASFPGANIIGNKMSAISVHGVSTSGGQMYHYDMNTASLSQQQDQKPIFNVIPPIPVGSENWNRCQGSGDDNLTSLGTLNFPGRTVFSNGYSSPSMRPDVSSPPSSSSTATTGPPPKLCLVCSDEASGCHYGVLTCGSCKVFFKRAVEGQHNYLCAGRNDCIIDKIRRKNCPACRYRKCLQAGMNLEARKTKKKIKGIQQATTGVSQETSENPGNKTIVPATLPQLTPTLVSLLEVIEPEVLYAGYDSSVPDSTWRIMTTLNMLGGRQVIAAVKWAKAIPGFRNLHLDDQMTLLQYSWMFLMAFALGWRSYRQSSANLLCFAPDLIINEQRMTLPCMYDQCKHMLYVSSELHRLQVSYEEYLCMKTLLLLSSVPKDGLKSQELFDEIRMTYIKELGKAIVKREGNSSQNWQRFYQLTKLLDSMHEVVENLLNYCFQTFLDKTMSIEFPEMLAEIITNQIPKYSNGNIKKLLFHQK
Chain of Oxysterols receptor LXR-beta (Homo sapiens) (P55055 whole entry, looked up, the tested form may be a part): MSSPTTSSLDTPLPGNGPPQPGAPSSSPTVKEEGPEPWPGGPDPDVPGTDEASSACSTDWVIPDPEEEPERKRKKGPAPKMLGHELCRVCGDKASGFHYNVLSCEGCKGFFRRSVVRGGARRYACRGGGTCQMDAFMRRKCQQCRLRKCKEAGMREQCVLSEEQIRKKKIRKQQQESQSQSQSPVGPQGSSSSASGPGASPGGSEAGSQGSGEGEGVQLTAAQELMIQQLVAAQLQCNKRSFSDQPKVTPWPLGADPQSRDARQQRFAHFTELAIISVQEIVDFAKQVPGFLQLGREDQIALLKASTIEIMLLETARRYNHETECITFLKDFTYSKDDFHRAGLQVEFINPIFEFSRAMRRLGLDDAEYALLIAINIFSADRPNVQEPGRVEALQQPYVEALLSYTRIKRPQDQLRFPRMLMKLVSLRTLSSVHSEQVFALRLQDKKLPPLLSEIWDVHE
Chain of Bile acid receptor (Homo sapiens) (Q96RI1 whole entry, looked up, the tested form may be a part): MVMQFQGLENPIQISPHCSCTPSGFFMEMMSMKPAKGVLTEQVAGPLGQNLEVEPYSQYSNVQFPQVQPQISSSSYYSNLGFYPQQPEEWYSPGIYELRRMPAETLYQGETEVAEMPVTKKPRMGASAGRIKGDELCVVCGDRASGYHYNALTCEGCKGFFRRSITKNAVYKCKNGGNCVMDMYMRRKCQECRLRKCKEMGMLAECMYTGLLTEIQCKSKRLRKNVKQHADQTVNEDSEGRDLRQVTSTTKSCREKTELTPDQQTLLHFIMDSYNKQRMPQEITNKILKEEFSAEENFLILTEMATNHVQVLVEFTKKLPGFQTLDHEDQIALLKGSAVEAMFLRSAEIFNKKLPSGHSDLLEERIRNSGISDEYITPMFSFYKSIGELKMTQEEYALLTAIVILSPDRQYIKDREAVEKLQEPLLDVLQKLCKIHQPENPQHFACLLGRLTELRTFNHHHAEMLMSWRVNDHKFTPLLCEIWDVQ
Chain of Nuclear receptor subfamily 4 group A member 2 (Homo sapiens) (P43354 whole entry, looked up): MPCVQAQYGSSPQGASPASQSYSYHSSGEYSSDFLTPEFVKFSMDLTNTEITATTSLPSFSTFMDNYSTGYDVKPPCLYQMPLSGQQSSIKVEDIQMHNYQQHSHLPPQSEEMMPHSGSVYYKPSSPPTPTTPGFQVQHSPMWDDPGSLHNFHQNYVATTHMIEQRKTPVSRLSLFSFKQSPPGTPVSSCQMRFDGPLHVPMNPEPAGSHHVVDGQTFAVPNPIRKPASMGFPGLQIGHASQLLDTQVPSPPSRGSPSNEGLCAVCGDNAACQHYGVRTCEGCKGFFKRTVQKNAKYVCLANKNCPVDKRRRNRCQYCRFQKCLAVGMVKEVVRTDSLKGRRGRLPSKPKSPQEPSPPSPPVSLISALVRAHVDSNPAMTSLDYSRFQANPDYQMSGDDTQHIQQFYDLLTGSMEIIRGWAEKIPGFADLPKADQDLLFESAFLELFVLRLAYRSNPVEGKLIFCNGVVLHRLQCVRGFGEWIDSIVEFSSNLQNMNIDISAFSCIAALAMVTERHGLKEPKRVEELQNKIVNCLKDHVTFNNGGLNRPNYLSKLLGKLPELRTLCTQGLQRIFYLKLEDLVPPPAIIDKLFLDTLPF
Chain of Hepatocyte nuclear factor 4-alpha (Homo sapiens) (P41235 whole entry, looked up, the tested form may be a part): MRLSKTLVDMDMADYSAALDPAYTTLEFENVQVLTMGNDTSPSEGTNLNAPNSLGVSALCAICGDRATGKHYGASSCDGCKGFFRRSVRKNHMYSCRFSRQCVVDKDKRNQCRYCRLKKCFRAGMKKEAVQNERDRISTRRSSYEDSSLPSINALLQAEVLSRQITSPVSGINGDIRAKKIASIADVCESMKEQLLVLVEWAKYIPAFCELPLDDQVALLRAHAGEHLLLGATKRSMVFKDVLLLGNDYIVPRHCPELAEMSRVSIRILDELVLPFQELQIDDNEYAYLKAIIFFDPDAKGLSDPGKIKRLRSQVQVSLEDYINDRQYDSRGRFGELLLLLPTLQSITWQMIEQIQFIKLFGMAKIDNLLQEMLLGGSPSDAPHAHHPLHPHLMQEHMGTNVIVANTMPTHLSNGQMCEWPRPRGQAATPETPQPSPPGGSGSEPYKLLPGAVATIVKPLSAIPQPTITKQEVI
Chain of Oxysterols receptor LXR-alpha (Homo sapiens) (Q13133 whole entry, looked up, the tested form may be a part): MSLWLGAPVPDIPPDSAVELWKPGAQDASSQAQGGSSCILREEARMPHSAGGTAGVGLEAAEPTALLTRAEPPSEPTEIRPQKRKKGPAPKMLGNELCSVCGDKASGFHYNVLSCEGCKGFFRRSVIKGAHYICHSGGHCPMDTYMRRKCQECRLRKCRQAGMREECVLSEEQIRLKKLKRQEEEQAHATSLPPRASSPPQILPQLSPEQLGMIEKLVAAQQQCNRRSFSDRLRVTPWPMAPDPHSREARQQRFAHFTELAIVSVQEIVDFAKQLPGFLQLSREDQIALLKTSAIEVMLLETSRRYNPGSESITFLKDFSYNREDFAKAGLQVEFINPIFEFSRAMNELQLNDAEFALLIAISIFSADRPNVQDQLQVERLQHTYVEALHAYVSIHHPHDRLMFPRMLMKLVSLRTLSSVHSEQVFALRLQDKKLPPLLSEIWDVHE

CO[Si](C)(CCC(F)(F)C(F)(F)C(F)(F)C(F)(F)C(F)(F)C(F)(F)F)OC
inactive: [1] | [2] | [3] | [4] | [5] | [6] | [7] | [8] | [9] | [10] | [11]

COCCC(=O)OC
inactive: [1] | [2] | [3] | [4] | [5] | [6] | [12] | [13] | [10]

CC(C)OC(=O)COc1ccc(Cl)cc1Cl
inactive: [1] | [2] | [14] | [4] | [12] | [10] | [15] | [16]

CCN=C1C=CC(=C(c2ccc(N(CC)CC)cc2)c2ccc(N(CC)CC)cc2)c2ccccc21
active: [1] 0.885 µM | [3] 1.15 µM
inactive: [2] | [17] | [12] | [18] | [8] | [10]

CCOCOCC
inactive: [1] | [2] | [3] | [5] | [18] | [8] | [13] | [9] | [15] | [11]

NC(=O)C(F)(F)C(F)(F)C(F)(F)C(F)(F)C(N)=O
inactive: [1] | [2] | [3] | [4] | [19] | [6] | [12] | [10] | [11]

CC(C)Nc1ccc(NC(C)C)c2c1C(=O)c1ccccc1C2=O
active: [3] 0.417 µM
inactive: [1] | [17] | [14] | [4] | [5] | [12] | [18] | [20] | [16]

O=c1[nH]cccc1O
inactive: [1] | [2] | [3] | [19] | [5] | [6] | [12] | [18] | [13] | [9] | [11]

OCCCc1cccnc1
inactive: [1] | [3] | [5] | [12] | [18] | [8] | [10] | [15] | [16] | [11]
